Laboratory results as given in PubChem BioAssay (NCATS).
Unmarked numbers belong to inactive results. Records with an inconclusive call do not appear. Activity calls are given as the source filed them. Unless noted, the call rests on the fitted dose curve; in most records, active means well fitted curve in either direction with a large enough effect (not every such curve was filed as active); inconclusive means small, poorly fitted or top-dose-only effect, or another doubt; inactive means flat fitted curve, though single readings scatter.

What was measured:
[1] = molecular target: Lysosomal acid glucosylceramidase (Homo sapiens) (UniProt P04062); test: Glucocerebrosidase-p2 (AID 348; in the data active means potency below about 10 µM; further: potency means the concentration at half of the fitted maximal effect); conditions: purified GBA, blue fluorogenic substrate, 40 min
Sequence of Lysosomal acid glucosylceramidase (Homo sapiens) (P04062 whole entry, looked up): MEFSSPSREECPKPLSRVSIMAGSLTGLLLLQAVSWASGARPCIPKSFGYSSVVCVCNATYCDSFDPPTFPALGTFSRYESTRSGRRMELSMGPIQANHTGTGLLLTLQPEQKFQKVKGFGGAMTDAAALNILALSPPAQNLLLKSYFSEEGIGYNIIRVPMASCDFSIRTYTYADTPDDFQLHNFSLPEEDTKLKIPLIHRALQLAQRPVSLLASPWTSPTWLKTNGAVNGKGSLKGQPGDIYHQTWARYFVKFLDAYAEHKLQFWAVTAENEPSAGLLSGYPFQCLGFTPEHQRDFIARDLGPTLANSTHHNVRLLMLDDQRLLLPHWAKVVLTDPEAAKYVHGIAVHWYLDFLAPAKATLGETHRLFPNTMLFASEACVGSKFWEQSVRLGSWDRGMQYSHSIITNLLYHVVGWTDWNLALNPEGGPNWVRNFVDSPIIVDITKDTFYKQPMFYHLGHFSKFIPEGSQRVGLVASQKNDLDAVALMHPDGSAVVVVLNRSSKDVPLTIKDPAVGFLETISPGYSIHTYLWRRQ
Method in brief: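 Normal human glucocerebrosidase (0.2 nM) with blue fluorogenic substrate (80 uM final) in citrate/phosphate pH 5.9 with 10mM sodium taurocholate, 0.01% tween-20; 40 min RT, NaOH/glycine stop; fluorescence Ex 365/Em 440; AC50 from a titration from 0.6 nM upwards.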

[2] = AP1 Signaling Pathway (AID 357); conditions: ME-180 AP-1-bla reporter, EGF-induced, beta-lactamase ratio, 5 h; at 7.69 µM (top of the series) unless noted;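 further: ME-180 reporter cells stimulated with EGF at its EC50 level; on the % scale 0 is the no-effect control and ±100 the full control effect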
Method in brief: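 Beta-lactamase reporter under AP-1 response element, ME-180 background. Stimulus: EC50 EGF. Compound exposure 5 h, 37 °C. Detection: CCF4, 2.5 h RT, 460/530 nm. Values: AC50 from titration.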

[3] = molecular target: Cytochrome P450 1A2 (Homo sapiens) (UniProt P05177); test: p450-cyp1a2 (AID 410; calls by dose curve; further: potency means the concentration at half of the fitted maximal effect;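 on activity change, negative = inhibition: -100% = full effect of reference inhibitor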); conditions: recombinant CYP1A2, luciferin-ME demethylation, luminescence; series mostly up to 57 µM
Sequence of Cytochrome P450 1A2 (Homo sapiens) (P05177 whole entry, looked up): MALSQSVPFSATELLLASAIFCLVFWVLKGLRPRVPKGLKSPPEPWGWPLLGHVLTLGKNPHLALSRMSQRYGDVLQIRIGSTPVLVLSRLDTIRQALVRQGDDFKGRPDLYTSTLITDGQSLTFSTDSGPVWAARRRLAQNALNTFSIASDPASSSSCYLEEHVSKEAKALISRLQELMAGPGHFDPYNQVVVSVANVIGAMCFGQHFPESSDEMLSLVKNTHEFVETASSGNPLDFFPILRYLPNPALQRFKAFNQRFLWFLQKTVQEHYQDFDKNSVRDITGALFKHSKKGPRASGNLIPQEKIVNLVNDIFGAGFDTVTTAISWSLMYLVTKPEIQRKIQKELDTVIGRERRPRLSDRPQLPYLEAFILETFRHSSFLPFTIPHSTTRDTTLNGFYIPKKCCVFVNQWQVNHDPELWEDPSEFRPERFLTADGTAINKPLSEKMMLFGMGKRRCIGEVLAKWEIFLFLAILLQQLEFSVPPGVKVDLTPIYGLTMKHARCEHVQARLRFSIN
Method in brief: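 Read-out is luminescence from luciferin produced by CYP1A2 demethylation of Luciferin-ME (100uM, at Km). Detection reagent stopped the 60 min NADPH-dependent reaction; signals were normalized to 57 uM furafylline.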

[4] = Stat Signaling Pathway (AID 446); conditions: ME-180 SIE beta-lactamase reporter, IL-6 stimulated, 5 h; at 7.69 µM (top of the series) unless noted;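 further: ME-180 cervical cancer cells given 40 pM IL-6 alongside compound; SIE-controlled beta-lactamase reporter measured as 460/530 nm FRET emission ratio; on the % scale 0 is the no-effect control and ±100 the full control effect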
Method in brief: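 Compound effects on IL-6-induced STAT reporter activity were measured in ME-180 cells. After overnight culture, cells were co-treated with 40 pM IL-6 for 5 hrs before beta-lactamase substrate loading at room temperature.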

[5] = molecular target: Glucocorticoid receptor (Homo sapiens) (UniProt P04150); test: GR-EFC Redistribution (AID 451; calls by dose curve; further: potency means the concentration at half of the fitted maximal effect); conditions: CHO-K1 GR-EFC translocation, beta-gal luminescence, 2 h
Sequence of Glucocorticoid receptor (Homo sapiens) (P04150 whole entry, looked up, the tested form may be a part): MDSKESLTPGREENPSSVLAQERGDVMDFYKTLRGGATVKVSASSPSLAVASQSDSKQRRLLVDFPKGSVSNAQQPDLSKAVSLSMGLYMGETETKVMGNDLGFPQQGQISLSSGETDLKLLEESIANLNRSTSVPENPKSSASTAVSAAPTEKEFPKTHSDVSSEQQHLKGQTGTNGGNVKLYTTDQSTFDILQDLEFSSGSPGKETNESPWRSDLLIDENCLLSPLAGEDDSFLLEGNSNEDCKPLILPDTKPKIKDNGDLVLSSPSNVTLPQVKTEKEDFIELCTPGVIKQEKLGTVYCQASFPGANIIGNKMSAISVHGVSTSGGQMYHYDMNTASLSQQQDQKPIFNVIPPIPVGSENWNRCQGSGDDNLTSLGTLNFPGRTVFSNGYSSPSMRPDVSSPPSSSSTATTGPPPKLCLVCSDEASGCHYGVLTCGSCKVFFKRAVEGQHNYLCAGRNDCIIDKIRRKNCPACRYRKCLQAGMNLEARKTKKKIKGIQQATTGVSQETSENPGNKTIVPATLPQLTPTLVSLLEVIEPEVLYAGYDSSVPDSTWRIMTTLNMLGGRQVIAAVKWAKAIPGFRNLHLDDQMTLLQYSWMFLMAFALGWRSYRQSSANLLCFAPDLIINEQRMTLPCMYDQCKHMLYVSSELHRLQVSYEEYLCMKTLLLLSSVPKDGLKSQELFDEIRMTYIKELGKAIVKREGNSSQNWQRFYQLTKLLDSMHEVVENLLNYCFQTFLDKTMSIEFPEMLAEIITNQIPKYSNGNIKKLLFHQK
Method in brief: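 CHO-K1 cells stably expressing nuclear-localized β-gal enzyme acceptor and GR fused C-terminally to the enzyme donor fragment; ligand-driven nuclear translocation restores β-gal by complementation. Compounds titrated up to 46 uM final, 2 h at 37 °C; luminescence read.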

[6] = molecular target: Mitogen-activated protein kinase 10 (Mus musculus) (UniProt Q61831); test: JNK3 AlphaScreen Assay (AID 530); conditions: JNK3 lysate, c-Jun phosphorylation; series mostly up to 57.1 µM;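 further: kinase came from lysate of stimulated human HepG2 cells; signal reports phosphorylation of biotinylated GST-cJun 1-79 at Ser73 with 10 µM ATP; on the % scale 0 is the no-effect control and ±100 the full control effect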
Method in brief: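 Biotinylated GST-cJun(1-79) served as substrate for JNK3 in HepG2 lysates stimulated with IL-1beta and TNF-alpha. ATP was 10 uM final, pH 7.6. Ser73 phosphorylation was quantified by AlphaScreen (680 nm excitation).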

[7] = molecular target: 3',5'-cyclic-AMP phosphodiesterase 4B (Homo sapiens) (UniProt Q07343); test: qHTS Assay for Inhibitors of PDE-IV (AID 607; active means well fitted activation curve with a large enough effect in the main read-out, with a control signal flat, not every such curve was filed as active; further: % of control where 0% means no effect); conditions: HEK293 ACTOne CNG channel cells, membrane potential fluorescence; series mostly up to 22.9 µM
Sequence of 3',5'-cyclic-AMP phosphodiesterase 4B (Homo sapiens) (Q07343 whole entry, looked up): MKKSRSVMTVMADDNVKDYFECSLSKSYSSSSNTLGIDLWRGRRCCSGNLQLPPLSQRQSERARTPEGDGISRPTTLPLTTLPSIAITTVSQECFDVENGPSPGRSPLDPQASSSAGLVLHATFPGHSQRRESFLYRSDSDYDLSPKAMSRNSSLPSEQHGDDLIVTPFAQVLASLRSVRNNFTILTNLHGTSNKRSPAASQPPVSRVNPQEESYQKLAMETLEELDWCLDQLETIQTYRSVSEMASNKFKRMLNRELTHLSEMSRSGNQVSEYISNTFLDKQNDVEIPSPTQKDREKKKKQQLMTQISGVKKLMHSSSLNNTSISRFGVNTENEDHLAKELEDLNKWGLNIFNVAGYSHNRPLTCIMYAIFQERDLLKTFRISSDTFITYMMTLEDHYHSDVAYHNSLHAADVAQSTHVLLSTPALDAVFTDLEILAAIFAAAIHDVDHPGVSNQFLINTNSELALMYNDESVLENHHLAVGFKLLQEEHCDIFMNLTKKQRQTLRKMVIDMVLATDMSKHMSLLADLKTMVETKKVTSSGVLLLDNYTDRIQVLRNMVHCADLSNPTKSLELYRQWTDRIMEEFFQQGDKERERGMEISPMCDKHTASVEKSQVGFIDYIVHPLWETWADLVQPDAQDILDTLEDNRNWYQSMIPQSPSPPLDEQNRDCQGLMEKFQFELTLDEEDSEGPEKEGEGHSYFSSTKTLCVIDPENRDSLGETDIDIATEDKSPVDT
Method in brief: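 ACTOne HEK293 cells carry a modified cAMP-gated CNG channel and express endogenous PDE4; plated 1000 cells/well, compounds up to 22.9 uM final. Membrane-potential dye fluorescence (ex 535/em 590) was read; parental cells received 10 uM forskolin + 100 uM RO 20-1724.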

[8] = Primary qHTS for small molecule stabilizers of the endoplasmic reticulum resident proteome: Secreted ER Calcium Modulated Protein (SERCaMP) assay (AID 1508630; active means well fitted curve in the direction sought with a large enough effect; an effect the other way counts as inactive or inconclusive; further: on the % scale 0 is the no-effect control and ±100 the full control effect); conditions: SH-SY5Y GLuc-SERCaMP (Gaussia luciferase released on ER calcium loss) secretion, thapsigargin, luminescence; series mostly up to 38.4 µM
Method in brief: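 The SH-SY5Y reporter protocol was run at 3 concentrations up to 38.3 uM (primary) or 11 concentrations (follow-up): 16 h compound, 100 nM thapsigargin for 4 h, then extracellular luciferase luminescence.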

[9] = NFAT Signaling Pathway (AID 444); conditions: Jurkat NFAT-bla M1, carbachol, beta-lactamase ratio, 5 h; at 7.69 µM (top of the series) unless noted
Method in brief: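 Jurkat cells carrying an NFAT-driven β-lactamase reporter and co-transfected muscarinic M1 receptor were treated with compound plus carbachol (1 uM final, an EC50 level) for 5 h at 37 °C. CCF4 loading followed for 1 h at RT; 460/530 nm ratio gave %activity.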

[10] = molecular target: Cytochrome P450 3A4 (Homo sapiens) (UniProt P08684); test: qHTS Assay for Inhibitors and Substrates of Cytochrome P450 3A4 (AID 884; active means well fitted curve in the direction sought with a large enough effect; an effect the other way counts as inactive or inconclusive; further: potency means the concentration at half of the fitted maximal effect; nearly all actives have a fitted effect of over 50% in size); conditions: recombinant CYP3A4, Luciferin-PPXE luminescence; series mostly up to 57.1 µM
Sequence of Cytochrome P450 3A4 (Homo sapiens) (P08684 whole entry, looked up): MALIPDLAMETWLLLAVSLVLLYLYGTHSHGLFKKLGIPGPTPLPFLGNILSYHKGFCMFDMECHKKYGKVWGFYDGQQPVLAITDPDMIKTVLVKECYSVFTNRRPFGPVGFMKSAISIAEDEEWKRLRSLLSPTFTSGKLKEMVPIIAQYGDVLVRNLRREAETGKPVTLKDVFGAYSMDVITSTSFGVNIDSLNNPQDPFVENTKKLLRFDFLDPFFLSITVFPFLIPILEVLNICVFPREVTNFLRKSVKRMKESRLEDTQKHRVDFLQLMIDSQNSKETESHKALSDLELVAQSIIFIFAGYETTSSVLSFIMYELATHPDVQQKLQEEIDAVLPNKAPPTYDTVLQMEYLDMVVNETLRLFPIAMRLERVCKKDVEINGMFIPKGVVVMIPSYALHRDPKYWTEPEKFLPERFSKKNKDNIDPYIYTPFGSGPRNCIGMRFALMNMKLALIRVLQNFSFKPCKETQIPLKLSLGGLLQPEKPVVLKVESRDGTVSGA
Method in brief: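 Luminescent readout of luciferin produced by CYP3A4 (20 nM) dealkylation of Luciferin-PPXE, 25 uM (its KM). NADPH-driven reaction ran 60 min at RT after 10 min compound preincubation; data scaled to 57 uM ketoconazole as 100% inhibition.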

[11] = molecular target: Cytochrome P450 3A4 (Homo sapiens) (UniProt P08684); test: qHTS Assay for Activators of Cytochrome P450 3A4 (AID 885; active means well fitted curve in the direction sought with a large enough effect; an effect the other way counts as inactive or inconclusive; further: nearly all actives have a fitted effect of over 65% in size); conditions: recombinant CYP3A4, Luciferin-PPXE luminescence, 60 min; series mostly up to 57.1 µM
Method in brief: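 CYP3A4 activity: Luciferin-PPXE O-dealkylation, 25uM substrate, 200mM KPO4, RT throughout. Read-out is luciferase luminescence; higher values reflect activation.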

[12] = molecular target: Cytochrome P450 2C19 (Homo sapiens) (UniProt P33261); test: qHTS Assay for Inhibitors and Substrates of Cytochrome P450 2C19 (AID 899; active means well fitted curve in the direction sought with a large enough effect; an effect the other way counts as inactive or inconclusive; further: potency means the concentration at half of the fitted maximal effect; nearly all actives have a fitted effect of over 60% in size); conditions: recombinant CYP2C19, luciferin-H EGE luminescence; series mostly up to 57.1 µM
Sequence of Cytochrome P450 2C19 (Homo sapiens) (P33261 whole entry, looked up): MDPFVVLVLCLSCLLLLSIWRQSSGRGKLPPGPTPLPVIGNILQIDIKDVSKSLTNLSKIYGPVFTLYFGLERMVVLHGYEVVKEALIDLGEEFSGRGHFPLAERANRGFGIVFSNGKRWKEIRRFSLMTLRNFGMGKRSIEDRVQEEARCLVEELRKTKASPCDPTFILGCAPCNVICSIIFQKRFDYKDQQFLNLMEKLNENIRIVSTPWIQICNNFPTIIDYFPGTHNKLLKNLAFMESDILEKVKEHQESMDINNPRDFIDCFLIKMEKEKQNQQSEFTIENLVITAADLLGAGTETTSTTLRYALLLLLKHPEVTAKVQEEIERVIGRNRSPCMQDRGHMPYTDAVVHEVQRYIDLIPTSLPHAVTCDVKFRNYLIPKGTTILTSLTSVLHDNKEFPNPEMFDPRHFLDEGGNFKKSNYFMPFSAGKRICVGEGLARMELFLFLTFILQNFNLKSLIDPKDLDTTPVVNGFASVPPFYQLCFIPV
Method in brief: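 In 50mM KPO4, the reaction held 5nM enzyme and KM-level (10uM) Luciferin-H EGE; it ran 60 min at 37C after NADPH regeneration and a 10 min compound preincubation. Luminescence values were scaled to 57uM ketoconazole as complete inhibition.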

[13] = molecular target: Glucocorticoid receptor (Homo sapiens) (UniProt P04150); test: GR-GFP Redistribution (AID 450;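 active means compounds whose dose series gives a full or clear partial fitted curve of increased nuclear translocation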; further: potency means the concentration at half of the fitted maximal effect); conditions: U2OS GR-GFP nuclear translocation, laser cytometry, 2 h
[14] = Confirmation and Secondary Assay for Modulators of Hemoglobin Beta Chain Splicing at IVS2 654 locus (AID 910; active means well fitted curve in the direction sought with a large enough effect; an effect the other way counts as inactive or inconclusive;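 further: per-well total GFP intensity by laser scanning cytometry after 2-day treatment; % of control where 0% means no effect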); conditions: HeLa EGFP-654 splicing reporter, GFP fluorescence, 48 h; series mostly up to 38.3 µM
Method in brief: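 HeLa cells stably carrying EGFP interrupted by mutant beta-globin IVS2-654 intron (CMV-driven) were treated with compound for 2 days at 37C; corrected splicing was scored as total peak GFP intensity per well (488 nm excitation, 500-520 nm emission).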

[15] = Confirmation and Secondary Assay for Modulators of Hemoglobin Beta Chain Splicing at IVS2 705 locus (AID 930; active means well fitted curve in the direction sought with a large enough effect; an effect the other way counts as inactive or inconclusive;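 further: HeLa cells stably expressing the EGFP-705 splicing reporter; % of control where 0% means no effect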); conditions: HeLa EGFP-705 splicing reporter, GFP fluorescence, 48 h; series mostly up to 38.3 µM
Method in brief: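 Restored EGFP fluorescence after 2-day compound exposure reports splicing correction in IVS2-705 EGFP reporter HeLa cells; positive control was 500 nM splice-blocking PNA oligo. Signal measured as well total peak GFP intensity (488 nm excitation).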

[16] = molecular target: Ubiquitin carboxyl-terminal hydrolase 1 (Homo sapiens) (UniProt O94782); test: Inhibitors of USP1/UAF1: Pilot qHTS (AID 504865; active means well fitted curve in the direction sought with a large enough effect; an effect the other way counts as inactive or inconclusive;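 further: rhodamine fluorescence freed from ubiquitin-rhodamine substrate followed over time; top concentration of the series differs between compounds; on the % scale 0 is the no-effect control and ±100 the full control effect; nearly all actives have a fitted effect of over 35% in size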); conditions: purified USP1/UAF1, Ub-rhodamine cleavage fluorescence; series mostly up to 54.9 µM
Sequence of Ubiquitin carboxyl-terminal hydrolase 1 (Homo sapiens) (O94782 whole entry, looked up): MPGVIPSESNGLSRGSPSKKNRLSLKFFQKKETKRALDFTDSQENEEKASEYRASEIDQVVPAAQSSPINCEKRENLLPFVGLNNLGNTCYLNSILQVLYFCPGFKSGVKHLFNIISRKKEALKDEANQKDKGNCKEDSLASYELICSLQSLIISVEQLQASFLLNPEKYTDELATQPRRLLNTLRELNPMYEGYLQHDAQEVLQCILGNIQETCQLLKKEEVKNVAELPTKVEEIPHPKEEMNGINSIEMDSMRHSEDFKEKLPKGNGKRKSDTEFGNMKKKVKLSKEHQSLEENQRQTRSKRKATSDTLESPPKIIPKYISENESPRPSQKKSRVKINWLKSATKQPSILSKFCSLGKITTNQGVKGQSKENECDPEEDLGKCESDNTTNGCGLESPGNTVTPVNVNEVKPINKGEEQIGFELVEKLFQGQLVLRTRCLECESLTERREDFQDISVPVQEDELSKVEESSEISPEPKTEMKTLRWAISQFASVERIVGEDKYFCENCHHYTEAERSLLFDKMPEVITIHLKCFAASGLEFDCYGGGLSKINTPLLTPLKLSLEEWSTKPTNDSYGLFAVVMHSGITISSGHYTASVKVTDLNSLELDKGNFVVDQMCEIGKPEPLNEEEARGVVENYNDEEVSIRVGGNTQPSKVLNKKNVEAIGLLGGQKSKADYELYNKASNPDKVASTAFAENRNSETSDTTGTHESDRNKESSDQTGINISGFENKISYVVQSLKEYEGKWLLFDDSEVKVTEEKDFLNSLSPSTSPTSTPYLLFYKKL
Method in brief: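 In 50mM HEPES pH 7.8 containing 0.5mM EDTA, 1mM TCEP, 0.1 mg/ml BSA and 0.01% Tween-20, 1nM USP1/UAF1 is exposed to compound for 15 min, then Ub-Rho (150nM final) is added and fluorescence is read over time.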

[17] = qHTS Assay for Identification of Small Molecule Agonists for Hypoxia Response Element Signaling Pathway (AID 914; active means well fitted activation curve with a large enough effect in the signal ratio, with a control signal flat, not every such curve was filed as active; the % refers to the signal ratio; further: potency means the concentration at half of the fitted maximal effect); conditions: ME-180 (cervical carcinoma) HRE-bla reporter, beta-lactamase ratio, CoCl2, 17 h; activation: hits give high values
Method in brief: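 AC50 values come from titration-series %Activity, taken as the 460/530nm ratio of CCF4 fluorescence (excitation 405nm). CellSensor HRE-bla ME-180 cells were treated 17 hours at 37 C with compound plus an EC50 level of CoCl2.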

Structure (SMILES)	Potency [1]	activity change, negative = inhibition [2]	Potency [3]	activity, negative = inhibition [4]	Potency [5]	Potency [6]	Potency [7]	outcome [8]	activity change, negative = inhibition [9]	Potency [10]	Potency [11]	Potency [12]	Potency [13]	Potency [14]	outcome [15]	Potency [16]	Potency [17]
O=C(c1csnn1)N1CCC[C@@]2(CCN(c3ccncc3)C2)C1	> 11.4 µM	13.9%	inactive	8.6%	> 46 µM	inactive	inactive	inactive									
COc1ccc(C(=O)N2CCC[C@@]3(CCN(c4cccc(-c5ccccc5)c4)C3)C2)cc1	> 11.4 µM	8.11%	12.6 µM (active)	-9.84%	> 46 µM			inactive	-15.1%	3.16 µM (active)	inactive	7.94 µM (active)					
O=C(Nc1cccc(F)c1)N1CCCC2(CCN(C(=O)c3cnccn3)CC2)C1	> 11.4 µM	-5.64%	inactive	-5.83%	> 46 µM	inactive		inactive	-3.4%		inactive						
Clc1ccccc1-c1cc(NCc2cccnc2)ncn1	> 11.4 µM	-5.3%	3.16 µM (active)	6.36%	> 46 µM	inactive	inactive	inactive			inactive		> 46 µM	inactive	inactive	inactive	
COCCn1c(=O)c(-c2cn(C)c3ccccc23)nc2cnc(Oc3ccccc3)nc21	> 11.4 µM	26.2%	10 µM (active)		> 46 µM		inactive	inactive	19.4%	3.16 µM (active)	inactive		> 9.22 µM				3.16 µM (active)
N#Cc1ccc(CN2CCC3(CC2)CCN(C(=O)c2csnn2)CC3)cc1	> 11.4 µM	3.47%	inactive	-1.95%	> 46 µM	inactive	inactive	inactive									
Cn1cccc1C(=O)N1CCC2(CC1)CCN(c1ccccn1)CC2	> 11.4 µM	-0.389%	15.8 µM (active)	-4.58%	> 46 µM	inactive	inactive	inactive									
O=C(c1ccncc1)N1CCC2(CC1)CCN(c1ncccn1)CC2	> 11.4 µM	-2.2%	20 µM (active)		> 46 µM	inactive	inactive	inactive	11.7%			2.51 µM (active)					
